Shown are actives, neighbours in structure and some others; about 5.7% of the full set was active somewhere.
DAX1 inh-1 = blocks DAX1 repression of SF-1 activated StAR promoter; HEK293T StAR-luciferase reporter, SF-1/DAX-1 repression relief; inhibition, % at 6.8 µM; actives 1.1% (n = 370,000); AID 652010;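 active = inhibition above the mean over all tested compounds plus 3 SD, cut at about 3.6% in these data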;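 also: higher inhibition means more luminescence from relief of DAX-1 repression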
hcDAF-12 act = H. contortus DAF-12 activation, primary screen; AID 652067; actives 1.4% (n = 370,000); activation, % at 6.8 µM; HEK293 hcDAF-12 lit1-tk-luc reporter, luminescence; 0% DMSO, 100% Δ7-dafachronic acid;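 active = activation above the mean of all tested compounds plus 3 SD, cut at about 5.5% in these data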
AHR activator = human AHR activation; P35869; AHR-responsive luciferase reporter cells, luminescence; activation, % at 5 µM; actives 2.5% (n = 320,000); AID 2796; in the data active = activation above about 47%
hgDAF-12 ag = activates the H. glycines DAF-12 receptor ligand-binding domain; HEK293 GAL4-hgDAF12 UAS-luciferase reporter, agonist luminescence; normalized to butyrate control; activation, % at 6.8 µM; actives 1.8% (n = 370,000);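 active = activation above a cutoff set at the mean of all screened compounds plus 3 SD, cut at about 10% in these data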
DAX1 inh-2 = NR0B1 (DAX1) inhibition; P51843; HEK293 Gal4-DAX1 luciferase reporter, luminescence; AID 504766; actives 0.99% (n = 340,000); inhibition, % at 6.75 µM;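 active = inhibition above the mean over all tested compounds plus 3 SD, cut at about 4.2% in these data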;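 also: inhibition shows as a rise in luminescence from relieved DAX1 repression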
ssDAF12 agonist = activates DAF-12 receptor from parasite S. stercoralis; activation, % at 6.8 µM; AID 652126; HEK293 ssDAF-12/GRIP1 lit1-tk-luc reporter, luminescence; % of 3 µM dafachronic acid response; actives 1% (n = 370,000);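 active = activation above the mean over all tested compounds plus 3 SD, cut at about 0.9% in these data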
AHR act confirm = human AHR activation, confirmation. shares compounds with AHR activator. human cells, AHR-responsive luciferase reporter, luminescence. activation, % at 9 µM. actives 87% (n = 2,300). AID 2845; in the data active = activation above about 49%;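 also: HepG2 hepatoma cells carrying a DRE-driven firefly luciferase reporter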
PXR counter = PXR activation, counter-screen for AHR activators | AID 434939 | cell-based PXR reporter, luciferase luminescence | activation, % at 11.6 µM | actives 88% (n = 2,300) | shares compounds with AHR activator; in the data active = activation above about 11%;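 also: human hepatoma DPX-2 cells expressing full-length human PXR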
Target sequence (O75469 whole entry, looked up): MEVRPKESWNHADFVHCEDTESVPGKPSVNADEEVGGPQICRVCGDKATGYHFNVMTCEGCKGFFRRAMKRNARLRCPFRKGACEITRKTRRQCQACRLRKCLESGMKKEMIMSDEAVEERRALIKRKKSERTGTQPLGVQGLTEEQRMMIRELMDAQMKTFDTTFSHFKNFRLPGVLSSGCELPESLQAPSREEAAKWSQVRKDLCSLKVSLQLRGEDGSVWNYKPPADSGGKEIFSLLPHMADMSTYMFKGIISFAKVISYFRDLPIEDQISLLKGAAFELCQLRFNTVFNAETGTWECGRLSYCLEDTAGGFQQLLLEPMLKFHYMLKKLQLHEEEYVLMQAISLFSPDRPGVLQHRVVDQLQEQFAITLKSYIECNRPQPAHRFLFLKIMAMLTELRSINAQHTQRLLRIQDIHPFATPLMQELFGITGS
DAX1 conf = confirmation of human DAX1 (NR0B1) inhibitors. shares compounds with DAX1 inh-1. HEK293T StAR-promoter luciferase reporter, SF-1/DAX-1 repression. inhibition, % at 6.8 µM. actives 87% (n = 2,400). AID 652134;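 active = inhibition above the average of every tested compound plus 3 SD, cut at about 3.8% in these data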;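 also: active compounds raise luminescence by relieving repression of the StAR reporter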
SF1 mutant ctr = nonselective inhibitor or artifact in SF-1 mutant DAX1 counter-screen. shares compounds with DAX1 inh-1. HEK293 StAR-luciferase, SF-1 AF2 mutant, luminescence. actives 78% (n = 2,400). inhibition, % at 6.8 µM;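 active = inhibition above the mean of all tested compounds plus 3 SD, cut at about 3% in these data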
LXRb hcDAF ctr = activates human LXR-beta, counter-screen for hcDAF-12 agonists; 3,400 tested, under 10 active; HEK293 Gal4-LXR tk-luc reporter, luminescence, 24 h; normalized: DMSO 0%, positive control 100%; AID 743027; activation, % at 6.8 µM; shares compounds with hcDAF-12 act;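 active = mean percent activation of the reporter above a cutoff set as the average over tested compounds plus their standard deviation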
hcDAF12 ag = hcDAF-12 agonism, confirmation assay; shares compounds with hcDAF-12 act; HEK293 hcDAF-12 lit1-tk-luc reporter, luminescence; % of Δ7-dafachronic acid response; activation, % at 6.8 µM; actives 61% (n = 3,400); AID 743032;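 active = mean activation across triplicate tests above the threshold derived from the earlier primary screen, cut at about 5.5% in these data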
hgDAF12 ag = confirmation of H. glycines DAF-12 agonists. shares compounds with hgDAF-12 ag. HEK293 GAL4-hgDAF12 luciferase reporter, agonist mode; percent of butyrate response. activation, % at 6.8 µM. actives 80% (n = 3,300). AID 743050;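 active = mean activation over triplicate wells above the hit cutoff derived from the earlier primary screen, cut at about 11% in these data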
LXR ag 2 = LXR-beta agonism as DAF-12 counter-screen; shares compounds with hgDAF-12 ag; HEK293 Gal4-LXR luciferase reporter, 24 h; activation, % at 6.8 µM; 3,300 tested, under 10 active; AID 743051;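 active = mean activation of the triplicate above a set limit carried over from the primary screen, none filed active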
Each line names hits and unclear results; the compound was inactive in the other large screens (follow-up assays come after a bar, where shown).

Cn1ccsc1=NC(=O)c1ccc(Cl)cc1	DAX1 inh-1 4.6, hcDAF-12 act 9.4, AHR activator 88, hgDAF-12 ag 14, ssDAF12 agonist 1.1 | AHR act confirm 126 | PXR counter 25 | DAX1 conf 8.9 | SF1 mutant ctr 7.7 | LXRb hcDAF ctr inactive | hcDAF12 ag 7.9 | hgDAF12 ag 12 | LXR ag 2 inactive
O=C(Nc1ccc2c(c1)CCC2)Nc1ccc2c(c1)OCO2	AHR activator 85, hgDAF-12 ag 14 | AHR act confirm 52 | PXR counter 43 | hgDAF12 ag 14 | LXR ag 2 inactive
Cc1ccc(NC(=O)CCS(=O)(=O)c2ccc3nc(C)sc3c2)cc1	none
COc1cc(C2Nc3ccccc3C(=O)N2c2ccc(Cl)cc2)c(Cl)cc1OCC(=O)O (stereo unspecified)	DAX1 inh-1 4.0, AHR activator 116, hgDAF-12 ag 14 | AHR act confirm 89 | PXR counter 15 | hgDAF12 ag inactive | LXR ag 2 inactive
CN(C)c1ccc(Nc2nc(-c3cccnc3)cs2)cc1	hcDAF-12 act 12, AHR activator 90, hgDAF-12 ag 18, ssDAF12 agonist 1.3 | AHR act confirm 62 | PXR counter 27 | LXRb hcDAF ctr inactive | hcDAF12 ag 9.7 | hgDAF12 ag 23 | LXR ag 2 inactive
Fc1ccccc1-c1ccc(/C=N/Nc2nc3ccccc3[nH]2)o1	hcDAF-12 act 12.6, AHR activator 84.2, hgDAF-12 ag 20.8, ssDAF12 agonist 3.4 | AHR act confirm 77.8 | PXR counter 10.7 | LXRb hcDAF ctr inactive | hcDAF12 ag 13.2 | hgDAF12 ag 17.8 | LXR ag 2 inactive
Cc1cccnc1Nc1nc(-c2ccc(F)cc2)cs1	hcDAF-12 act 10.1, AHR activator 125.6, hgDAF-12 ag 17.6, DAX1 inh-2 6.2, ssDAF12 agonist 1.9 | AHR act confirm 131.5 | PXR counter 16.8 | LXRb hcDAF ctr inactive | hcDAF12 ag 8.2 | hgDAF12 ag 15.7 | LXR ag 2 inactive
CCCC(=O)OC/C(O)=C(\C#N)c1nc2ccccc2[nH]1	none
Cc1cc2c(c(C)c1CCO[C@@H]1O[C@H](CO)[C@@H](O)[C@H](O)[C@H]1O)C(=O)[C@@H](C)[C@@H]2O	none
Cc1cc(C)n(-c2nc3ccccc3n3nnnc23)n1	none
Clc1ccc(-c2cn3cc(Cl)ccc3n2)cc1	hcDAF-12 act 20, AHR activator 87, hgDAF-12 ag 14, ssDAF12 agonist 3.2 | AHR act confirm 124 | PXR counter 19 | LXRb hcDAF ctr inactive | hcDAF12 ag 18 | hgDAF12 ag 22 | LXR ag 2 inactive
COc1cccc(/C=C/c2ccc3cccc(O)c3n2)c1	hcDAF-12 act 9.0, AHR activator 83, hgDAF-12 ag 14, ssDAF12 agonist 1.5 | AHR act confirm 120 | PXR counter 22 | LXRb hcDAF ctr inactive | hcDAF12 ag 8.5 | hgDAF12 ag 24 | LXR ag 2 inactive
CC1CC1c1ccc(/C=C(\C#N)C(=O)Nc2ccc(Cl)cc2)o1 (stereo unspecified)	AHR activator 89.8, hgDAF-12 ag 13.8 | AHR act confirm inactive | PXR counter 44.6 | hgDAF12 ag 14.5 | LXR ag 2 inactive
O=C(CNC(=O)c1ccncc1)N/N=C/c1ccc(O)cc1O	none
N#C/C(=C/c1cccs1)c1nc2ccccc2[nH]1	hcDAF-12 act 6.8, AHR activator 117.3, hgDAF-12 ag 17.6 | AHR act confirm 125.0 | PXR counter 22.4 | LXRb hcDAF ctr inactive | hcDAF12 ag 8.4 | hgDAF12 ag 14.4 | LXR ag 2 inactive
Cc1ccc(S(=O)(=O)N2C[C@@H](C)[C@]3(C2)[C@H](O)[C@H](OC(=O)NC2CC2)C[C@H]2C(=O)N(c4ccccc4)C(=O)[C@H]23)cc1	none (no result: AHR activator)
O=C(N/N=C/c1c[nH]c2ccccc12)c1cc(-c2ccc3ccccc3c2)n[nH]1	hcDAF-12 act 7.9, AHR activator 145, hgDAF-12 ag 25 | AHR act confirm 53 | PXR counter 12 | LXRb hcDAF ctr inactive | hcDAF12 ag inactive | hgDAF12 ag inactive | LXR ag 2 inactive
Cc1ccc(NC(=O)c2ccc(-n3cccn3)c([N+](=O)[O-])c2)cc1	none
O=C(Nc1ccc(Cl)cn1)c1cc2ccccc2o1	DAX1 inh-1 4.8, hcDAF-12 act 13.5, AHR activator 110.3, hgDAF-12 ag 14.3, ssDAF12 agonist 2.7 | AHR act confirm 71.8 | PXR counter inactive | DAX1 conf 14.3 | SF1 mutant ctr 6.8 | LXRb hcDAF ctr inactive | hcDAF12 ag 15.7 | hgDAF12 ag 19.7 | LXR ag 2 inactive
Cc1ccccc1N1C(=O)C(Cc2ccc(F)cc2)S/C1=C(\C#N)C(N)=O (stereo unspecified)	none (no result: DAX1 inh-2)
CC(C)(C)c1cc(C(=O)NCCCn2ccnc2)cc(C(C)(C)C)c1	none
Cc1ccc(NC(=O)c2ccccc2)cc1C	none
O=C(Nc1nc2ccccc2s1)c1ccc(Cl)s1	DAX1 inh-1 4.0, hcDAF-12 act 8.4, AHR activator 82, hgDAF-12 ag 15, DAX1 inh-2 6.5 | AHR act confirm 50 | PXR counter 12 | LXRb hcDAF ctr inactive | hcDAF12 ag 7.2 | hgDAF12 ag 21 | LXR ag 2 inactive
C[C@@H]1CN([C@H](C)CO)C(=O)c2cc(NS(=O)(=O)c3cn(C)cn3)ccc2O[C@@H]1CN(C)S(C)(=O)=O	none
